Bioassay records (PubChem BioAssay)
uPA surface inh = inhibitors of cell surface uPA generation; 0.31% of 330,000 active; Potency, µM (series often up to 38.3 µM), without a hit: at the highest dose activity change, negative = inhibition, most hits filed as inhibitors; cell surface uPA generation assay, qHTS; active = well fitted inhibition curve with a large enough effect; inconclusive = small, poorly fitted or top-dose-only effect; inactive = no such curve, though single readings can be large or run the other way; tested in mouse RAW 264.7 cells; note: potency is the fitted concentration of half-maximal effect; % is set by controls: 0 for no effect and ±100 for the full control effect; nearly all actives have a fitted effect of over 55% in size
Mito fusion act = inhibitors of mitochondrial division or activators of mitochondrial fusion | S. cerevisiae fusion-defective mutant growth rescue, CellTiterGlo 48 h | Potency, µM (highest dose often 46.1 µM), for the others: top-dose growth rescue (activation), actives largely listed as activators | 0.23% of 320,000 active; note: potency is the fitted concentration of half-maximal effect; % of control where 0% means no effect; nearly all actives have a fitted effect of over 45% in size
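Temperature-sensitive fusion-defective S. cerevisiae (e.g. fzo1-1, mgm1-5) were grown with compound in YPEG medium (3% ethanol, 3% glycerol) for 48 hours at 37C. Growth rescue was measured as viability by CellTiterGlo luminescence after 10 minutes at ambient.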
Giardia kill = Giardia lamblia killing. Giardia lamblia trophozoite viability. activity change, % at 7.66 µM, hits read low. 0.15% of 340,000 active; in the data active = activity change below about -80%; inconclusive = between about -30% and that limit;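 note: parasites exposed to compound for two days anaerobically before the ATP read; % is set by controls: 0 for no effect and ±100 for the full control effect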
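Media and compound were dispensed first, then trophozoites at 100 cells/well; plates sat 48 hrs at 37 deg C without oxygen before ATP luminescence reagent was added and read after 15-30 min at room temperature.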
p53 reactivator = mutant p53 re-activation in reporter cells; Potency, µM (titrated, usually from 92.2 µM), without a hit: at the highest dose activity change, positive = activation, most hits filed as activators; H1299 p53-A138V BP100-luciferase reporter, luminescence, 24 h; 0.063% of 320,000 active; AID 504706; note: potency is the fitted concentration of half-maximal effect; % of control where 0% means no effect; nearly all actives have a fitted effect of over 45% in size
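H1299 (p53-null), stable ts p53-A138V + BP100-Luc; 1000 cells/well, Opti-MEM/10% FBS; cpd 4 pt, 1:5; 24 h, 37 deg C, 5% CO2; detection reagent 10 min RT; luminescence.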
B2AR arrestin = beta2AR (human) beta-arrestin recruitment activity. P07550. beta-arrestin recruitment to beta2AR, cell-based reporter. Potency, µM (series often up to 46.1 µM), without a hit: top-dose activation, most hits filed as activators. 0.02% of 330,000 active. AID 492947;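 note: potency is the fitted concentration of half-maximal effect; 0% = DMSO controls and full agonism = EC100 isoproterenol or metaproterenol; nearly all actives have a fitted effect of over 65% in size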
Target sequence (P07550 whole entry, looked up): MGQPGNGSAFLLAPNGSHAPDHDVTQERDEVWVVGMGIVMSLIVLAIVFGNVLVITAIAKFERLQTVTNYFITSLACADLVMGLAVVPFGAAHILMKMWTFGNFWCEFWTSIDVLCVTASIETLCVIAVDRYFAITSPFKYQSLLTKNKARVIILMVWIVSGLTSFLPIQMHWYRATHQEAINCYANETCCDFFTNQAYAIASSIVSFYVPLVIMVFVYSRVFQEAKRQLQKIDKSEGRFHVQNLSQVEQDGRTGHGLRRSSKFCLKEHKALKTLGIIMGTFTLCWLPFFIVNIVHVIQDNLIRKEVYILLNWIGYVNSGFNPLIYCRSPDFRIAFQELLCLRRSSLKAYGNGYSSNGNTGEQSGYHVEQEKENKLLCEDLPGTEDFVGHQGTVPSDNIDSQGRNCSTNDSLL
ClpP mod = qHTS Assay for Activators of ClpP. Potency, µM (highest dose often 57.5 µM), inactives show at the top dose activity change, negative = active. purified B. subtilis ClpP, FRET peptide cleavage, 20 min. 1.9% of 340,000 active; active = well fitted falling curve with a large enough effect; inconclusive = small, poorly fitted or top-dose-only effect; inactive = no such curve, though single readings can be large or run the other way; note: potency is the fitted concentration of half-maximal effect; the source files actives as falling curves though it sought activators and does not explain the sign; nearly all actives have a fitted effect of over 65% in size
Target sequence (P80244 whole entry, looked up): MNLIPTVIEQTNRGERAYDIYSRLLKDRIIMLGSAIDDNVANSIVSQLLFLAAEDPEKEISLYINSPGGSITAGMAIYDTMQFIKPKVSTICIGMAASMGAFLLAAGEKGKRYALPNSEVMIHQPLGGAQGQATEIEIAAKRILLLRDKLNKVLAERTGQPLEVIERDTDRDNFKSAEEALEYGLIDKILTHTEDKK
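Purified B. subtilis ClpP, 10 microg/mL final in Tris/HCl pH8 with KCl, BSA, glycerol and Tween-20, cleaved an Abz/nitrotyrosine-quenched decapeptide. Fluorescence (ex 320, em 430) was read at 0 and 20 min at room temperature. Delta was normalized to 5.8 microM ADEP and DMSO/no-enzyme controls.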
* marks the source's active call; other numbers are inactive results. A selection: hits, their analogues and other compounds. The true share with any hit is near 2.1%. Unless noted, calls come from the whole dose curve; as a rule, active = well fitted curve in the direction sought with a large enough effect; inconclusive = small, poorly fitted or top-dose-only effect, or another doubt; inactive = no such curve, though single readings can be large; an effect the other way counts as inactive or inconclusive.

Cc1oc(-c2ccccc2)nc1CN1C(=O)CN=C(c2ccccc2)c2ccccc21 was read as uPA surface inh -28%, Mito fusion act 13µM*, Giardia kill -9, p53 reactivator -2%, B2AR arrestin -1% and ClpP mod 0%.
Screening CCCCCn1c(NC(=O)c2ccco2)c(C(=O)OCC)c2nc3ccccc3nc21 returned uPA surface inh -17%, Mito fusion act -14%, Giardia kill 7, p53 reactivator -10% and B2AR arrestin 0%.
`CNC(=O)COC(=O)c1ccc(-c2nc3ccccc3s2)s1` gave uPA surface inh 4%, Mito fusion act -6%, Giardia kill 1, p53 reactivator 6%, B2AR arrestin 0% and ClpP mod 6.3µM*.
Screening COCCNC(=O)c1c(N)n(CCC(C)C)c2nc3ccccc3nc12 returned uPA surface inh 8%, Mito fusion act -12%, Giardia kill -2, p53 reactivator -2%, B2AR arrestin -1% and ClpP mod 16µM*.
Screening c1cc2c3c(cccc3c1)CC2 returned ClpP mod 0%.
For O=C1NC(=O)N(c2ccccc2)C(=O)/C1=C/C=C/c1ccco1 the results were uPA surface inh 10µM*, Mito fusion act -2%, Giardia kill 6, p53 reactivator -11%, B2AR arrestin 6% and ClpP mod 2%.
N#CC(C#N)=Cc1ccc(C=C(C#N)C#N)cc1 was read as uPA surface inh -3%, Mito fusion act -2%, Giardia kill 3, p53 reactivator -10% and B2AR arrestin 0%.
N#C/C(=C/c1ccc(O)c(O)c1)C(N)=S was read as Mito fusion act 21µM*.
COc1ccc(C(=O)NCc2cc3ccccc3n2C)cc1 was read as uPA surface inh 2%, Mito fusion act 3%, Giardia kill -3, p53 reactivator inconclusive, B2AR arrestin -1% and ClpP mod -9%.
For CN(CCOc1ccc(Cl)cc1)C(=O)c1cccc(S(=O)(=O)N2CCN(c3ccccc3)CC2)c1 the results were uPA surface inh inconclusive, Giardia kill -16 and ClpP mod -1%.
For Cc1cc(N(CCCl)CCCl)ccc1/C=N/NC(=O)c1ccco1 the results were uPA surface inh -10%, Mito fusion act 2%, Giardia kill -8, p53 reactivator 3%, B2AR arrestin 1% and ClpP mod 0%.
For O=C(Nc1ccc(N2CCCC2)cc1)c1ccccc1[N+](=O)[O-] the results were uPA surface inh inconclusive, Mito fusion act 1%, Giardia kill -3, B2AR arrestin 0% and ClpP mod 0%.
For Cc1cccc(OCC(=O)N2CCN(Cc3cccnc3)CC2)c1 the results were uPA surface inh 3%, Mito fusion act 4%, Giardia kill -18, p53 reactivator -2%, B2AR arrestin 0% and ClpP mod 28µM*.
`C=CCC[C@@H](Cc1ccc(F)cc1)C(=O)OC[C@H](Cc1c[nH]c2ccccc12)NC(=O)[C@H](CC=C)CC(=O)N(CCO)Cc1ccccc1` gave uPA surface inh inconclusive, Giardia kill -11, p53 reactivator 4%, B2AR arrestin -1% and ClpP mod -3%.
Screening O=C(N/N=C/c1ccc([N+](=O)[O-])s1)c1ccccc1Br returned uPA surface inh inconclusive, Mito fusion act 2%, Giardia kill -96*, p53 reactivator -11%, B2AR arrestin -1% and ClpP mod -17%.
For Cc1ccc(N2C(=O)NC(=O)/C(=C\C=C\c3ccco3)C2=O)cc1C the results were uPA surface inh -8%, Mito fusion act -1%, Giardia kill -10, p53 reactivator -19%, B2AR arrestin 3% and ClpP mod -1%.
Screening COc1ccc(-n2c(=S)[nH]c3c(sc(=S)n3-c3ccccc3)c2=O)c(OC)c1 returned uPA surface inh -2%, Mito fusion act 2%, Giardia kill -4, p53 reactivator 3%, B2AR arrestin 0% and ClpP mod 11µM*.
Screening CNc1ccc2nc3ccccc3[n+](C)c2c1 returned uPA surface inh 4.5µM*, Mito fusion act -19%, Giardia kill -22, p53 reactivator -18%, B2AR arrestin -1% and ClpP mod 0%.
Screening Cc1ccc(OCC(=O)N2CCN(Cc3cccnc3)CC2)cc1 returned uPA surface inh 4%, Mito fusion act -1%, Giardia kill -4, p53 reactivator 4%, B2AR arrestin 0% and ClpP mod 1%.
For Oc1cc2c(cc1CN1CCN(c3ccccc3F)CC1)OCO2 the results were uPA surface inh -2%, Mito fusion act -3%, Giardia kill 3, p53 reactivator 2% and B2AR arrestin 0%.
Screening CN(N=O)c1cc(O)ccc1O returned Mito fusion act 23µM* and Giardia kill -19.
For Cc1ccccc1-[n+]1c(-c2ccccc2)cc(-c2ccccc2)cc1-c1ccccc1 the results were uPA surface inh 7.9µM*, Mito fusion act 0%, Giardia kill 6, p53 reactivator -9%, B2AR arrestin 0% and ClpP mod -27%.
For CCOc1ccccc1-n1c(O)c(C=NCCCN(CC)CC)c(=O)[nH]c1=O the results were uPA surface inh 1%, Mito fusion act -1%, Giardia kill 10, p53 reactivator 2%, B2AR arrestin 0% and ClpP mod 32µM*.
`COCCCn1c(N)c(C(=O)OCCOC)c2nc3ccccc3nc21` gave uPA surface inh 10%, Mito fusion act -4%, Giardia kill 3, p53 reactivator -1%, B2AR arrestin 0% and ClpP mod -2%.
`CNC(=O)Oc1ccc(-c2cn3cc(C)ccc3n2)cc1` gave uPA surface inh -11%, Mito fusion act -6%, Giardia kill -108*, p53 reactivator 28%, B2AR arrestin 0% and ClpP mod 13µM*.
For Nc1c(C(=O)OCC2CCCO2)c2nc3ccccc3nc2n1Cc1cccs1 (configuration not stated) the results were uPA surface inh 11%, Mito fusion act 1%, Giardia kill -6, p53 reactivator 8%, B2AR arrestin 0% and ClpP mod 19%.
For CCCCN1CC(O)=C(c2nc3ccccc3s2)C1=N the results were uPA surface inh -2%, Mito fusion act 0%, Giardia kill 5, p53 reactivator inconclusive, B2AR arrestin -1% and ClpP mod -9%.
For ClCCN(CCCl)c1ccc(C=Nc2ccc(/C=C/c3ccncc3)cc2)cc1 the results were ClpP mod -16%.
